Assay results published in PubChem BioAssay AID1479 (National Center for Advancing Translational Sciences (NCATS), 2009).
The whole screen tested about 280,000 compounds, of which about 820 (0.29%) were called active. A call without a number means that no potency is given here. Not shown: some 1% with an inconclusive outcome. This is one part of a sample in which actives are shown more often than they occur. The call rests on the fitted dose curve; in most records, active means well fitted curve in either direction with a large enough effect; inconclusive means small, poorly fitted or top-dose-only effect; inactive means flat fitted curve, though single readings scatter.

Test: Total Fluorescence Counterscreen for Inhibitors of the Interaction of Thyroid Hormone Receptor and Steroid Receptor Coregulator 2
Settings: TRb/SRC2 Texas Red total fluorescence interference; series mostly up to 106 µM
Description: NIH Molecular Libraries Probe Production Network [MLPCN]
NIH Chemical Genomics Center [NCGC]
Assay Provider: R. Kip Guy, St. Jude Children's Research Hospital
Thyroid receptor (TR) regulates many homeostatic processes including basal metabolism, cardiovascular function, body weight, and lipid trafficking. TR modulators are potential therapeutics for obesity and hyperlipidemias but current thyroid analogs have undesirable side effects, particularly cardiac stimulation. To identify inhibitors that specifically prevent the interaction of TR with the steroid receptor […] 2 (SRC2), a fluorescence polarization assay was screened. This assay detects interaction of the ligand-binding domain of human TRb with a Texas Red labeled SRC2 peptide, corresponding to a 20 amino acid region of the nuclear receptor interaction domain (Arnold et al., 2006). Total fluorescence (555 nm excitation and 632 nm emission) was measured to identify potential fluorescent and light absorbing compounds. Such compounds may be artifacts that interfere with the fluorescence polarization assay.
Arnold, L. A.; Estebanez-Perpina, E.; Togashi, M.; Shelat, A.; Ocasio, C. A.; McReynolds, A. C.; Nguyen, P.; Baxter, J. D.; Fletterick, R. J.; Webb, P.; Guy, R. K. A high-throughput screening method to identify small molecule inhibitors of thyroid hormone receptor coactivator binding. Sci STKE 2006, p 13.
NCGC Assay Protocol Summary:
For screening, 5 uL/well 0.6 uM TRb and 20 nM SRC2 Texas Red in protein buffer (20mM Tris hydrochloride, 100mM NaCl, 10% glycerol, 1mM EDTA, 0.01% NP-40, 1mM DTT, 1uM T3 and 5% DMSO) was dispensed into black solid 1536-well plates (Grenier) using a solenoid-based dispenser. Following transfer of 23 nL compound or DMSO vehicle by a pin tool, the plates were centrifuged 15 s at 1000 RPM and incubated 5 hr at ambient temperature. The plates were read by an Envision (Perkin Elmer) to detect fluorescence polarization of SRC2 Texas Red (555 nm excitation and 632 nm emission). Data were normalized to unbound (all components except TRb) and bound SRC2 Texas Red controls. Total fluorescence (TF) was calculated as follows: TF = S + 2P where S and P are fluorescence readings in the parallel and perpendicular channels, respectively.
Keywords: NIH Roadmap, MLPCN, MLI, MLSMR, qHTS, NCGC, qHTS, thyroid hormone receptor, steroid receptor coactivator, fluorescence polarization
Potency means the concentration at half of the fitted maximal effect; tags describe the fitted curve by direction and shape or compound fluorescence and quenching.

| SMILES | Potency |
| --- | --- |
| CN(C)c1ccc(N/C=C/C(=O)C(F)(F)F)cc1 | 44.7 µM [fluorescent] (active) |
| COc1ccc(-c2nn(CC(=O)Nc3ccccc3F)c3c2cnc2ccc(F)cc23)cc1 | inactive |
| Cn1c2ccccc2c(=O)c2c(O)cccc21 | inactive |
| CC(C)(C)OC(=O)N1CCC(c2c(C(=O)NCc3ccccn3)cnn2-c2ccc(F)cc2)CC1 | inactive |
| Cc1ccc(Cn2c(CNC(=O)Cc3cccc(C)c3)nc3cccnc32)cc1 | inactive |
| CN(C(=O)CSc1nnc(NC(=O)Nc2ccccc2)s1)c1ccccc1 | inactive |
| CCOc1cccc(NC(=O)c2ccc(F)c(S(=O)(=O)N(CC)c3cccc(C)c3)c2)c1 | inactive |
| CC1CN(C(=O)N2CCC(C(=O)NCc3ccco3)CC2)c2cc(Cl)ccc2O1 (configuration not stated) | inactive |
| CCOC(=O)c1ccc(NC(=O)CC2C(=O)N(c3cccc(OC)c3)C(=O)N2C2CCCCC2)cc1 (configuration not stated) | inactive |
| CCCn1c2ccccc2c2cnn(CC(=O)N(C)c3ccccc3CC)c(=O)c21 | inactive |
| Cc1c(Cl)cccc1NC(=O)C1CCCN(c2ncnc3onc(C)c23)C1 (configuration not stated) | inactive |
| Cc1ccc(-n2c(SCC(=O)c3ccccc3)nc3c([nH]c4ccccc43)c2=O)cc1 | inactive |
| CCOC(=O)c1c(NC(=O)Cc2coc3ccc(CC)cc23)sc2c1CCC2 | inactive |
| COc1ccc(N2CCN(c3nc(-c4ccccc4F)nc4ccccc34)CC2)cc1 | inactive |
| CCOCCCNC(=O)c1c(NC(=O)Cc2coc3c(C)c(C)ccc23)sc2c1CCC2 | inactive |
| COc1ccc2c(CN3CCN(S(=O)(=O)c4cccs4)CC3)cc(=O)oc2c1 | inactive |
| COc1ccc(C)cc1N(CC(=O)N1CCC(C)CC1)S(=O)(=O)c1ccc(C)cc1 | inactive |
| Cn1c(=O)n(C)c2cc(C(=O)Nc3ccc4c(c3)OCO4)ccc21 | inactive |
| CCOc1cc(NC(=S)NCCCOC)c(OCC)cc1NC(=O)c1ccco1 | 7940 µM [quencher] (active) |
| Cc1ccc(S(=O)(=O)N(Cc2nc(-c3ccc(Cl)cc3)no2)C2CCCCC2)cc1 | inactive |
| Cc1ccc(Cl)cc1N(C)C(=O)Cn1nc(Cc2cccnc2)c2ccccc2c1=O | inactive |
| COc1cccc(CC2(CO)CCCN(CC3=Cc4cc(OC)ccc4OC3)C2)c1 (configuration not stated) | inactive |
| O=S(=O)(c1cccs1)N1CCN(Cc2ccccc2)CC1 | inactive |
| CCOc1cc(NC(=O)c2ccco2)c(OCC)cc1NC(=O)COc1ccccc1 | inactive |
| COc1cccc(CNC(=O)c2ccc3c(c2)sc2nc(-c4cccc(OC)c4)cn23)c1 | inactive |
| O=C(COc1ccc(Cl)cc1)Nc1ccccc1OCc1cc(=O)n2ccccc2n1 | inactive |
| COc1ccccc1CNC(=O)c1ccccc1NC(=O)c1nsc2ccccc12 | inactive |
